In PubChem BioAssay (Tox21):
Results filed as inconclusive are left out. The source made the active and inactive calls. Unless noted, calls come from the whole dose curve; as a rule, active = well fitted curve in the direction sought with a large enough effect in the repeat runs; inconclusive = weak or mixed curves; inactive = no such curve, though single readings can be large; an effect the other way counts as inactive or inconclusive.

Legend:
[1] = A CellTox Green Cytotoxicity Assay to monitor cytotoxicity in HEK293 cells - 32 hour (AID 1224881); note: nearly all actives have a fitted effect of over 40% in size
How it was run: (§1)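 Cells (HEK293, 600/well) and dye reagent are dispensed together. After 5 h at 37 C, 23 nL compound is pinned in. Plates stay at 37 C for 40 h with fluorescence read at 0h, 8h, 16h, 24h, 32h and 40h.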

[2] = A CellTox Green Cytotoxicity Assay to monitor cytotoxicity in HepG2 cells - 0 hour (AID 1224882); note: nearly all actives have a fitted effect of over 35% in size
How it was run: (§2)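 Cells and non-lytic dye reagent are dispensed together (600 HepG2 cells/well) and incubated 5 h before DMSO compound transfer. Kinetic fluorescence is then recorded in the same wells during 40 h at 37 C.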

[3] = A CellTox Green Cytotoxicity Assay to monitor cytotoxicity in HepG2 cells - 32 hour (AID 1224883); note: nearly all actives have a fitted effect of over 50% in size
How it was run: as §2

[4] = A CellTox Green Cytotoxicity Assay to monitor cytotoxicity in HEK293 cells - 8 hour (AID 1224884); note: nearly all actives have a fitted effect of over 35% in size
How it was run: as §1

[5] = qHTS RealTime-Glo MT Cell Viability Assay in HEK293 cells - 24 hour (AID 1224886); note: top concentration of the series differs between compounds; nearly all actives have a fitted effect of over 50% in size
How it was run: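 Luminescence generated by NanoLuc from substrate produced by living HEK293 cells served as the viability signal. Each value reflects the reading at its stated time point during continuous 40 h compound exposure at 37 C.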

[6] = qHTS RealTime-Glo MT Cell Viability Assay in HEK293 cells - 8 hour (AID 1224887); note: top concentration of the series differs between compounds; nearly all actives have a fitted effect of over 50% in size
How it was run: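 Real-time viability in HEK293: signal arises when living cells convert a prosubstrate for NanoLuc in the medium, so luminescence tracks viable cell number. Compound (23 nL, DMSO) added 5 h post-seeding; kinetic reads at 0–40 h, 37 C.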

[7] = A CellTox Green Cytotoxicity Assay to monitor cytotoxicity in HEK293 cells - 16 hour (AID 1224888); note: nearly all actives have a fitted effect of over 35% in size
How it was run: as §1

[8] = qHTS RealTime-Glo MT Cell Viability Assay in HepG2 cells - 0 hour (AID 1224889); note: nearly all actives have a fitted effect of over 50% in size
How it was run: (§3)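 Tox21 10K library screened in qHTS format on HepG2 cells carrying RealTime-Glo reagents. Compounds were added after a 5 h preincubation, and the luminescent signal from continuous culture was measured repeatedly during 40 h treatment.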

[9] = A CellTox Green Cytotoxicity Assay to monitor cytotoxicity in HepG2 cells - 8 hour (AID 1224890); note: nearly all actives have a fitted effect of over 45% in size
How it was run: as §2

[10] = qHTS assay to identify small molecule antagonists of the estrogen receptor alpha (ER-alpha) signaling pathway using the BG1 cell line in the presence of 0.1 nM 17-beta-estradiol - cell viability counter screen (AID 1259241); note: nearly all actives have a fitted effect of over 40% in size
How it was run: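 The cell line endogenously expresses full-length ER-alpha and carries four EREs driving luciferase. Cells are cultured 5 days hormone-free, treated 22 hr with compounds and 0.1 nM estradiol, then viability is read by fluorescence.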

[11] = qHTS assay to identify small molecule antagonists of the androgen receptor (AR) signaling pathway using the MDA cell line in the presence of 0.5 nM R1881 - cell viability counter screen (AID 1259242); note: nearly all actives have a fitted effect of over 45% in size
How it was run: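 Steps: plate MDA-kb2 cells, rest 5 hr at 37C without CO2; pin in compounds in DMSO; add R1881 to 0.5 nM final; incubate 16 hr; add CellTiter-Fluor, 30 min; read fluorescence.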

[12] = qHTS assay to identify small molecule phospholipidosis (PLD) inducers (AID 1259344; active = well fitted curve in the direction sought with a large enough effect; an effect the other way counts as inactive or inconclusive)
How it was run: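 Phospholipid accumulation was scored by imaging: fixed, Hoechst-counterstained HepG2 cells stained with LipidTOX Red after 24 h compound exposure at 37 C. Read-outs were pit count and pit intensity per well or per cell, with amiodarone and DMSO controls.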

[13] = qHTS assay to identify small molecule HDAC inhibitors - cell viability counter screen (AID 1259365)
How it was run: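 Viability readout: CellTiter-Glo luminescence. Wild-type HCT-116 cells, 2hr compound treatment following overnight attachment at 37 C.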

[14] = qHTS assay to identify small molecule agonists of the sonic hedgehog signaling (Shh) pathway - cell viability counter screen (AID 1259366); note: nearly all actives have a fitted effect of over 50% in size
How it was run: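 Viability measured fluorometrically (CellTiter-Fluor, 1hr, 37C) in 3T3 Gli1-Luc reporter cells after 23hr compound exposure within a 24hr incubation at 37C/5% CO2.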

[15] = qHTS assay to identify small molecule antagonists of the sonic hedgehog signaling (Shh) pathway - cell viability counter screen (AID 1259367); note: nearly all actives have a fitted effect of over 55% in size
How it was run: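 Viability was read by CellTiter-Fluor fluorescence in the same wells, reagent added 23 hr into compound treatment and incubated 1 hr at 37C. The 3T3 Gli1-Luc reporter cells (2,000/well) received conditioned medium after compound and ran 24 hr.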

[16] = qHTS assay to identify small molecule agonists of the sonic hedgehog signaling (Shh) pathway (AID 1259368; calls by dose curve;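 note: NIH/3T3-derived 3T3Gli1-Luc cells carrying a stable Gli1-driven firefly luciferase reporter; series mostly up to about 92 µM; nearly all actives have a fitted effect of over 15% in size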)
How it was run: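 Cells of a mouse NIH/3T3 clone stably expressing luciferase under the Gli1 transcriptional response element are exposed to test chemicals for 24 hr at 37 C. Pathway activation is detected as a rise in luminescence.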

[17] = qHTS RealTime-Glo MT Cell Viability Assay in HepG2 cells - 16 hour (AID 1224885); note: nearly all actives have a fitted effect of over 50% in size
How it was run: as §3

[18] = molecular target: Estrogen receptor (Homo sapiens) (UniProt P03372); test: qHTS assay to identify small molecule antagonists of the estrogen receptor alpha (ER-alpha) signaling pathway using the BG1 cell line in the presence of 0.1 nM 17-beta-estradiol (AID 1259244); note: nearly all actives have a fitted effect of over 50% in size
Chain of Estrogen receptor (Homo sapiens) (P03372 whole entry, looked up): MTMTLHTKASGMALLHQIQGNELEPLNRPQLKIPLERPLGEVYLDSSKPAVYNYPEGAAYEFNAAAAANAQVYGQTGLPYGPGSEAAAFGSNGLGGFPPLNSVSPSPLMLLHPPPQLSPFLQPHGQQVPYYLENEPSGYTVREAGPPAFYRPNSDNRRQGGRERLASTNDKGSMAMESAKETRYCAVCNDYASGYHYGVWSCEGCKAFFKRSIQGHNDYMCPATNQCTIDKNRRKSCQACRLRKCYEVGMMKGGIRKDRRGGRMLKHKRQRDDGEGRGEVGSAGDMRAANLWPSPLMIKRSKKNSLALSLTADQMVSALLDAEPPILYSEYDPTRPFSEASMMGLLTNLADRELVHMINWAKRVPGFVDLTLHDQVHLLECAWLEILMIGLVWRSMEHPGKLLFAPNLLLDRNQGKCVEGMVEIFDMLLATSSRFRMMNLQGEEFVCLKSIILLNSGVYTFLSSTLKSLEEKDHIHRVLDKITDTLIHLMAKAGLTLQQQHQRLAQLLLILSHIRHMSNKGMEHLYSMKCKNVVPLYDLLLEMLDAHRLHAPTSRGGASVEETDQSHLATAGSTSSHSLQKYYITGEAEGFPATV
How it was run: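 Antagonist mode: compounds in DMSO are pinned onto VM7Luc4E2 reporter cells, 0.1 nM final 17beta-estradiol is added, and after 22 h at 37C luciferase luminescence is measured with ONE-Glo.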

[19] = qHTS assay to identify small molecule HDAC inhibitors (AID 1259364);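 note: wild-type HCT-116 cells with endogenous class I/II HDAC activity; top concentration of the series differs between compounds; nearly all actives have a fitted effect of over 45% in size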
How it was run: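 Cells (HCT-116, wild type) are seeded at 1,500 per well, incubated overnight, treated with compound in DMSO for 2 hr, then developed with HDAC-Glo I/II reagent for 30 min at room temperature.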

Measured: Potency

CCCOC(=O)Cc1ccc(OCC(=O)N(CC)CC)c(OC)c1
not listed: [17] | [18] | [19]
inactive: all other assays above

CCN(CCO)CCO
not listed: [4] | [12]
inactive: all other assays above

BrCCc1ccccc1
not listed: [4] | [12] | [18]
inactive: all other assays above

CNC(=O)Oc1cc(C)c(N(C)C)c(C)c1
not listed: [6] | [12] | [15] | [16] | [17] | [18]
inactive: all other assays above

N#CN=C1SCCN1Cc1ccc(Cl)nc1
not listed: [12] | [17] | [19]
inactive: all other assays above

C/C(=N\NC(=O)Nc1cc(F)cc(F)c1)c1ncccc1C(=O)O
not listed: [7] | [12] | [17]
inactive: all other assays above

CC(=NC#N)N(C)Cc1ccc(Cl)nc1
not listed: [7] | [12] | [17] | [18]
inactive: all other assays above
